# Data from PubChem BioAssay (NCI).
# This is part of a sample that, as a whole, favours compounds with a hit. Of some 83,000 tested, about 20% had one in any assay.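 96-well plates, one dose, 48 hours. Percent growth reported; active if below 10.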 Values without a mark were called inactive. Activity calls are given as the source filed them.
# Columns and labels:
# Assay in all cases: NCI-60 one-dose screen, 48 h (100 = growth as untreated, 0 = no growth, -100 = all killed)
# Settings in all cases: 10 µM unless noted
# T-47D breast = tested on: T-47D breast
# BT-549 breast = tested on: BT-549 breast
# MDA-MB-435 melanoma = tested on: MDA-MB-435 melanoma
# SW-620 colon = tested on: SW-620 colon
# MCF7 breast = tested on: MCF7 breast
# HCT-116 colon = tested on: HCT-116 colon
# HCC-2998 colon = tested on: HCC-2998 colon
# KM12 colon = tested on: KM12 colon
SMILES,growth (T-47D breast),growth (BT-549 breast),growth (MDA-MB-435 melanoma),growth (SW-620 colon),growth (MCF7 breast),growth (HCT-116 colon),growth (HCC-2998 colon),growth (KM12 colon)
Nc1ccc(Nc2ncnc3sc4c(c23)CCN(Cc2ccccc2)C4)cc1,102%,101%,102%,99.7%,84.5%,96.9%,105%,104%
N/C(=N\C(N)=N\c1nc2ccccc2s1)c1ccc(Cl)cc1,68.3%,94.4%,96.3%,103%,69.3%,74.7%,102%,68.4%
CCc1cc2c(cc1Cl)nc1c(=O)[nH]c(=O)nc-1n2CCOCC(C)C,75.2%,94%,3.04% (active),70.2%,39.5%,37.9%,80.3%,74.3%
CCOC(=O)c1cccc(NC2=C(Cl)C(=O)c3nc(C)ccc3C2=O)c1,56.4%,121%,108%,84.3%,76%,76.7%,122%,105%
O=C(NNc1nc2cc(F)cc(F)c2n2cccc12)c1cccnn1,9.21% (active),31.5%,24%,22.1%,10.4%,22.4%,65.6%,24.2%
CC(C)(C)Nc1nc2c(OCCc3ccccc3)cccn2c1-c1ccc([N+](=O)[O-])cc1,15.2%,95.8%,85.3%,77.6%,7.18% (active),49.7%,49.9%,36.8%
C#CCn1cc(/C=N/Nc2nc(-c3ccc(Br)cc3)cs2)c2ccccc21,76.4%,111%,106%,98.7%,64.1%,85.4%,116%,104%
COC(=O)[C@@H](Cc1c[nH]c2ccccc12)NC(=O)CCCCOc1cc(O)c2c(=O)cc(-c3ccccc3)oc2c1,59.7%,90.7%,91.6%,95.8%,94.9%,92.1%,96.5%,95.3%
O=C(CSc1nc2ccccc2c(=O)n1-c1ccc(Cl)c(Cl)c1)Nc1ccc(S(=O)(=O)Nc2ccc(Cl)nn2)cc1,85.9%,94.4%,97.8%,89.7%,95.6%,92%,95.1%,102%
COc1ccc2c(c1)c(/C=N/Nc1ccnc3cc(Cl)ccc13)cn2C,-64.1% (active),-76.9% (active),-92.9% (active),-76.6% (active),-80.2% (active),-82.3% (active),-86.3% (active),-78.1% (active)
COc1cc2oc(-c3cccc(NC(=O)c4cccc([N+](=O)[O-])c4)c3)cc(=O)c2c(OC)c1OC,54.3%,59.8%,53.3%,70.9%,42.9%,33.5%,93.6%,76.4%
COc1ccc(C(=NNS(=O)(=O)c2ccc(C)cc2)c2ccccc2)cc1OC,90%,112%,106%,101%,91.4%,96.3%,102%,105%
CC(C)(C)OC(=O)NCc1ccc(CNc2c([N+](=O)[O-])cnc3ccccc23)cc1,28.1%,54.8%,56.4%,89.6%,40.6%,37.7%,84.7%,74.9%
N#C/C(=C\c1ccc(-c2ccc(Cl)c(Cl)c2)o1)C(=O)Nc1ncc(Cc2ccc(Cl)cc2)s1,17.9%,42.1%,26.9%,10.8%,58.7%,9.52% (active),81.8%,19.6%
C#C[C@]1(O)CC[C@H]2[C@@H]3CC=C4c5sc(Nc6ccc(C)cn6)nc5CC[C@]4(C)[C@H]3CC[C@@]21C,18.9%,-12.7% (active),-51.8% (active),-53.1% (active),-68.9% (active),5.1% (active),19.2%,-35.5% (active)
Cc1nc(N)sc1-c1csc(Nc2ccc(C(F)(F)F)cc2)n1,-0.894% (active),-12% (active),37.8%,20.6%,17.3%,20.6%,21%,10.4%
c1ccc(-c2cn3c(-c4c[nH]c5ccccc45)csc3n2)cc1,31.9%,41.4%,74.7%,72.1%,40.3%,64.5%,71.3%,44.7%
NNc1nnc2nc(Nc3ccccc3)nc(Nc3ccc(S(N)(=O)=O)cc3)n12,109%,107%,108%,104%,97.8%,107%,104%,103%
COc1ccc(/C=N/NC(=O)c2c(N)nn(C)c2Nc2ccccc2)cc1Oc1ccccc1,78.1%,94.1%,101%,100%,75.3%,79.8%,101%,92.7%
CC(O)c1cccc(/C(N)=N/C(N)=N/c2nc3ccccc3s2)c1 (stereo not given),83.6%,117%,98%,98.2%,90.5%,70.1%,118%,83.2%
CC1(C)CC[C@]23CC[C@]4(C)[C@H](CC[C@@H]5[C@@]6(C)CC[C@H](NCO)C(C)(C)[C@@H]6CC[C@]54C)[C@H]2[C@H]1OC3,44.2%,98.5%,38.8%,-73.5% (active),1.96% (active),-9.59% (active),-24% (active),-0.242% (active)
C/C(=N\NC(N)=S)c1nnn(-c2ccc([N+](=O)[O-])cc2)c1C,92%,95.5%,102%,94.9%,91.9%,98.6%,100%,96.8%
CCS(=O)(=O)Nc1ccc(C(=O)CC2(O)C(=O)Nc3ccccc32)cc1 (stereo not given),89.1%,116%,108%,103%,92.3%,104%,100%,101%
O=S(=O)(NCCCNc1nccc(-c2[nH]c(-c3ccccc3)nc2-c2ccc(F)c(O)c2)n1)c1ccccc1,90.1%,112%,51%,133%,94.9%,77.9%,126%,98.8%
CC(C)(C)c1cc(NC(=O)Nc2ccc(-c3cn4c5c(sc4n3)CCc3cn(CCCN4CCCCC4)cc3-5)cc2)no1,-32.8% (active),109%,-98.5% (active),-68.2% (active),-79% (active),-96.2% (active),-82.7% (active),-78% (active)
CNCCN(C)c1ccc(Nc2cc(NC3CC3)n3ncc(C#N)c3n2)cc1NC(C)=O,-16.2% (active),-54.7% (active),6.93% (active),-2.54% (active),-0.902% (active),-5.45% (active),10.2%,8.46% (active)
O=S1SC(c2ccccc2)=NN1c1cc(F)cc(F)c1 (stereo not given),1.86% (active),7.34% (active),63.3%,59.2%,35.6%,16.5%,79.6%,41.7%
Nc1ncc(-c2ccc3ncnc(NCc4ccccc4)c3c2)cn1,15%,34.5%,65.1%,73.7%,19.3%,66.5%,59.8%,72.1%
CCCCCCNC(=O)Oc1ccc(/C(=C(/C)c2ccc(OC)cc2)c2ccc(OCCN3CCCCCC3)cc2)cc1,-19.1% (active),70.3%,24.1%,-41.4% (active),-30.3% (active),-86.6% (active),24.4%,16.7%
COc1ccc(CC(C)=C(c2ccc(OCCN3CCCC3)cc2)c2ccc(OCCN3CCCC3)cc2)cc1,-49.9% (active),-69.5% (active),-76.4% (active),-53% (active),-80% (active),-17.6% (active),-80.3% (active),-95.3% (active)
